Source: PubChem BioAssay AID1159580 (chemical genetic matrix, 2015)
Among all 5,500 compounds or so, about 2,000 (36%) were called active. Inconclusive results (about 18%) are left out. No stated cut-off is given here; in the data, active means normalized growth mostly below about 0.91 (no sharp cut-off); inconclusive means no clear call, values can overlap the other calls; inactive means mostly above about 0.92. Some of the results follow.

Experiment: chemical genetic growth profiling, strain panel (AID 1159580);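 further: tested at 20 µM; growth read once vehicle control cultures reached saturation at 30 °C; 1 = growth at the plate median or of vehicle wells; lower values mean less growth of the strain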
Details: S. cerevisiae deletion strains, growth OD
[1] = locus YAL040C, strain CLN3, active compounds read low
[2] = locus YCL061C, strain MRC1 (second series), active compounds read low
[3] = locus YDR363W, strain ESC2, active compounds read low
[4] = locus YER002W, strain NOP16, active compounds read low
[5] = locus YGR078C, strain PAC10, active compounds read low
[6] = locus YJR075W, strain HOC1, active compounds read low
[7] = locus YMR307W, strain GAS1, active compounds read low
[8] = locus YNL175C, strain NOP13, active compounds read low
[9] = locus YNL197C, strain WHI3, active compounds read low
[10] = locus YNL224C, strain SQS1, active compounds read low
[11] = locus YOR083W, strain WHI5 (second series), active compounds read low
[12] = locus YPL055C, strain LGE1, active compounds read low
[13] = locus YPL241C, strain CIN2, active compounds read low
[14] = locus YAL013W, strain DEP1, active compounds read low

Measured: normalized growth

CC(C)(C)c1onc(OCP(=O)(O)O)c1CC(N)C(=O)O (stereo not drawn)
inactive: [1] 1 | [2] 0.997 | [3] 1.02 | [4] 0.996 | [5] 1.01 | [6] 1 | [7] 1.03 | locus YNL128W, strain TEP1, active compounds read low 1.03 | [8] 0.999 | [9] 1.01 | [10] 1.01 | [11] 1.06 | [12] 1 | [13] 0.999

O=C(O)C1=CCCN(CCON=C(c2ccccc2)c2ccccc2)C1
inactive: [14] 1 | [1] 1.04 | [2] 1 | locus YDR150W, strain NUM1, active compounds read low 1 | [3] 0.976 | [4] 0.97 | [5] 0.993 | [6] 1 | locus YMR263W, strain SAP30, active compounds read low 1 | [8] 0.987 | [9] 0.981 | [10] 0.993 | [11] 0.987 | [12] 1 | [13] 1

CNCC(O)c1cccc(O)c1 (stereo not drawn)
inactive: [14] 0.992 | [1] 0.974 | [2] 0.988 | [3] 0.99 | [4] 1.01 | locus YGR229C, strain SMI1, active compounds read low 1.01 | [7] 0.968 | [8] 1.01 | [9] 0.998 | [10] 1 | locus YNL322C, strain KRE1, active compounds read low 0.976 | [11] 1.02 | [12] 0.984

COc1ccc(CCNC[C@@H](O)c2ccc(O)cc2)cc1OC
inactive: [14] 1.01 | [1] 0.995 | [2] 0.993 | [3] 1.02 | [4] 1.01 | [7] 0.944 | locus YNL153C, strain GIM3, active compounds read low 0.999 | [8] 0.992 | [9] 0.981 | [10] 0.989 | [11] 0.986
